From PubChem
GPT2 inhibitor: Primary qHTS assay for inhibitors of Glutamate pyruvate transaminase 2 (GPT2); AID 1671188, 2021; Recombinant GPT2, coupled pyruvate oxidase/HRP Amplex Red fluorescence; Potency, µM (series often up to 57.7 µM), for the others: top-dose activity change, negative = inhibition, most hits filed as inhibitors; actives 0.25% (n = 100,000); Alanine aminotransferase 2 (Homo sapiens), Q8TD30; also: potency is read from the fitted curve at half-maximal effect; nearly all actives have a fitted effect of over 60% in size
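Inhibition is scored from Amplex Red fluorescence generated when pyruvate oxidase and HRP act on pyruvate released by GPT2. Reactions contain 10ng/uL enzyme, 250uM a-KG and 2mM L-alanine and run 30 min at room temperature.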
SNCA viab count: GF-AFC viability counterscreen for inhibitors of alpha-synuclein gene (SNCA) expression; actives 0.12% (n = 150,000); Potency, µM (doses to about 57.1 µM), for the others: at the highest dose activity change, negative = cytotoxicity, actives largely listed as cytotoxic; HEK-293-SNCA-luc viability, GF-AFC fluorescence, 24 h;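 also: potency is read from the fitted curve at half-maximal effect; 0% = DMSO-treated cells and -100% = medium-only wells without cells; nearly all actives have a fitted effect of over 30% in size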
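HEK-293-SNCA-luc cells (1500/well) plated 24 h, then exposed 24 h to a dilution series; GF-AFC added 30 min at 37C, fluorescence 405/540 nm; normalised to medium-only and DMSO wells, Hill fit.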
IP6K1 inhibitor: Primary qHTS assay for small molecule inhibitors of Inositol hexaphosphate kinase 1 (IP6K1); Inositol hexakisphosphate kinase 1 (Homo sapiens), Q92551; IP6K1 kinase, ADP-Glo luminescence, 2 h; active compounds read low; activity change, % (series mostly up to about 58 µM); actives 0.81% (n = 140,000); AID 1645851, 2021; in the data active = activity change below about -25%
Target sequence (Q92551 whole entry, looked up): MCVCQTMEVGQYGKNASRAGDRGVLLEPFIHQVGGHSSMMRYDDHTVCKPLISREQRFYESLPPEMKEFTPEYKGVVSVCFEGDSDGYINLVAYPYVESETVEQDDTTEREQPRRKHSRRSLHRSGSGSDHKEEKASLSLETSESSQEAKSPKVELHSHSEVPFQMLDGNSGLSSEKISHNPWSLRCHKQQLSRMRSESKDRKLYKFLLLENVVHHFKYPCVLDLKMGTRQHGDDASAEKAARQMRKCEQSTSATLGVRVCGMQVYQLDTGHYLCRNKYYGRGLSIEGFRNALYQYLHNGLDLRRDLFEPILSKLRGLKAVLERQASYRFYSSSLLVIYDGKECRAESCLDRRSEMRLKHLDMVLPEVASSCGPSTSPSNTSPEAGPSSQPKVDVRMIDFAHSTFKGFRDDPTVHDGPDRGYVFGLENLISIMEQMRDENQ
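ADP-Glo luminescence measures ADP made by human IP6K1 during a 2 h RT reaction with ATP/IP6 (mix at 1.3 mM/130 uM); top library doses 57.5 and 19.1 uM final.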
SNCA expr inh: Primary qHTS assay for inhibitors of alpha-synuclein gene (SNCA) expression; HEK-293 SNCA-luciferase knock-in, luminescence, 24 h; Potency, µM (titrated, usually from 57.2 µM), without a hit: top-dose activity change, negative = inhibition, hits mostly inhibitors; actives 0.17% (n = 140,000); AID 1671194, 2021;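 also: potency is read from the fitted curve at half-maximal effect; plate controls were DMSO cells for no effect and cell-free wells for full effect; nearly all actives have a fitted effect of over 45% in size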
IP6K1 conf: Confirmatory qHTS assay for small molecule inhibitors of Inositol hexaphosphate kinase 1 (IP6K1); shares compounds with IP6K1 inhibitor; AID 1645852, 2021; Potency, µM (series often up to 49 µM), for the others: at the top dose activity change, negative = inhibition, usual class: inhibitors; actives 13% (n = 1,200); recombinant IP6K1 kinase, ADP-Glo luminescence, 2 h; also: potency is read from the fitted curve at half-maximal effect; nearly all actives have a fitted effect of over 65% in size
The depositor's hits bear a star; i = inactive; ? = inconclusive; . = no result given; [ ] = dose if it differs, or a comment. A selection: hits, their analogues and other compounds. The true share with any hit is near 1%. Unless noted, calls follow the shape of the dose curve; as a rule, active = well fitted curve in the direction sought with a large enough effect; inconclusive = small, poorly fitted or top-dose-only effect, or another doubt; inactive = no such curve, though single readings can be large; an effect the other way counts as inactive or inconclusive. Unless noted, % is scaled to controls: 0 for no effect and ±100 for the full control effect.

SMILES	GPT2 inhibitor	SNCA viab count	IP6K1 inhibitor	SNCA expr inh	IP6K1 conf
O=C1c2cnc(-c3cc4ccccc4o3)nc2OCCN1CC1CC1	?	-4%[87.6 µM]	-8	?	.
COc1cc2ncnc(Nc3cc(Br)c(O)c(Br)c3)c2cc1OC	?	-11%	-15	3%	?
O=C(O)CCn1cnc2onc(-c3ccccc3Cl)c2c1=O	.	18%	-42*	1%	-12%
Cc1ccc2c(CNCCc3ccc(Cl)cc3)c(C(=O)O)n(Cc3ccc(F)cc3)c2c1	.	4%	4	-8%	.
COCCOC1CN(C2CCN(Cc3cccc(F)c3)CC2)C12CCCCC2 (stereo unspecified)	i	-19%	-1	-5%	.
CN(C)C(=O)C(C)(C)Oc1nn(Cc2cccc(Cl)c2)c2ccccc12	-13%[88.5 µM]	-17%[87.6 µM]	-6	?	.
COc1ccccc1-c1nc2c(c(SCc3cc(C)ccc3C)n1)Cc1c(CO)cnc(C)c1O2	.	-16%	-27*	-23%	-4%
CC(C)C(=O)N1Cc2ccccc2CC2(CCCN2C)C1 (stereo unspecified)	i	-8%[87.6 µM]	-20	8%[87.6 µM]	.
Cc1ccc(Nc2ccnc(N3CCC(C(=O)NCC4CCCCCC4)CC3)n2)cc1	-7%	5%[12.5 µM]	-4	?	.
Cn1cncc1C(N)(c1ccc(Cl)cc1)c1ccc2c(c1)c(-c1cccc(Cl)c1)cc(=O)n2C (stereo unspecified)	i	9.5µM*	-26*	.	?
COc1cccc(CNc2ncc(-c3ccc(Br)cc3)n2C)c1	.	-8%	-35*	29%	?
COC(=O)c1cccc(NC(=S)N[C@@H]2C=C[C@@H](c3c(C)nn(-c4ccc(C(C)C)cc4)c3C)C2)c1	-16%	-13%	-1	78%	.
FC(F)(F)c1ccccc1-c1nc(NCc2ccccc2)c2ccccc2n1	.	.	.	.	31%
O=C(NCc1cccnc1)c1cc(-c2ccccc2F)cc2c1OCCN2Cc1cccnc1	?	?	-28*	-6%	?
COc1cccc(-c2cc3c(=O)n(CCNC(=O)c4ccc(C(C)(C)C)cc4)ccn3n2)c1	i	-16%	-14	-13%	.
Cc1ccc(C(N)=O)cc1Nc1nccc(-c2cn(C(C)C)c3cnccc23)n1	?	?	-7	?	.
Cc1ccc(NCc2cccn2-c2nnc(N3CCC(C(=O)NCCc4ccc(Cl)cc4)CC3)s2)cc1	.	-8%	-25*	?	37%
COc1ccc(-n2c(=O)c3c4c(sc3n(Cc3ccc(C)cc3C)c2=O)CCC4)c(OC)c1	.	4%	-16	2%	.
CCN(CC)C(=O)c1sc2c(c1C)c(=O)n(Cc1ccccc1)c(=O)n2CC(=O)Nc1ccc(OC)cc1	.	-6%	28	-6%	.
COc1ccc(OC)c([C@@H]2Nc3ccc(C(=O)O)cc3[C@@H]3C=CC[C@@H]32)c1	.	5%	-27*	16%	?
Cc1cccc(N(C)c2ccc3cc(S(=O)(=O)N4CCCC4)ccc3n2)c1	.	6%	18	-7%	.
CCCCCNC(=O)c1ccc2c(c1)ncn2-c1cccc(C)c1	.	-21%	-31*	1%	?
CN(Cc1ccccc1)C(=O)c1ccnc(-c2nnc3ccc(N(C)c4ccccc4)nn23)c1	0%	-10%	-3	1%	.
COc1ccc(Cc2nnc3ccc(C(=O)NCC(F)(F)F)cn23)cc1	i	0%	5	12%	.
Nc1nc(N)c(S(=O)(=O)c2ccccc2)c(Nc2ccc(Br)cc2)n1	.	1%	-36*	-2%	?
SMILES	GPT2 inhibitor	SNCA viab count	IP6K1 inhibitor	SNCA expr inh	IP6K1 conf
Cc1nn2c(c1-c1ccccc1Oc1ccccc1)N(Cc1ccc(C(=O)O)cc1)CCC2	4%[88.5 µM]	?	5	?	.
COc1ccc(-n2c(=O)c3c4c(sc3n(Cc3cc(=O)n5c(C)cccc5n3)c2=O)CCC4)c(OC)c1	.	?	-39*	-9%	-10%
O=C(Cc1ccc(NC(=O)N2CCSc3ncccc32)cc1)NCCc1ccccc1	.	-2%	-33*	1%	-17%
Cc1ccc(-c2cc(C(F)(F)F)c(C#N)c(SCC(=O)O)n2)cc1	.	-4%	-35*	8%	3%
O=C(Nc1ccccc1)N1CCCC(C(=O)N2CCC(N3Cc4cccn4C3=O)CC2)C1 (stereo unspecified)	-3%	-3%	-12	-2%	.
Cc1cc(Nc2nc(-c3ccccc3)nc3ccccc23)n[nH]1	i	-20%	-26*	.	?
CNCC(=O)N1CCCC(N2CCN(Cc3ccc4c(c3)OCO4)CC2)C1 (stereo unspecified)	i[11.5 µM]	3%	-37*	2%	-8%
Cc1nn2c(c1-c1ccccc1C(C)C)N(CCC(C)C)CCC2	-14%[88.5 µM]	?	-2	?	.
COC[C@@H]1CN(C(=O)c2occc2C)C[C@H]1c1ccccn1	i	-11%	18	-15%	.
CC1CN(C(=O)CCC(=O)NCc2ccc(F)cc2)c2cc(Cl)ccc2O1 (stereo unspecified)	.	-4%	-25*	25%	-7%
CC1=C(C(=O)OC2CCCCC2)C(c2ccc([N+](=O)[O-])cc2)C2=C(CC(C)(C)CC2=O)N1 (stereo unspecified)	?	-4%	-36*	.	-24%
COc1ccc(-c2csc(=Nc3ccccc3)n2CCO)cc1F	.	-3%	-31*	71%	?
CN(Cc1cccnc1)C(=O)CCC[C@H]1NC[C@@H]2C[C@H]1CN(Cc1ccccc1)C2	-12%	0%	-1	-13%	.
COc1cc(C2c3c(oc4ccccc4c3=O)C(=O)N2c2nnc(C(C)C)s2)cc(OC)c1OC (stereo unspecified)	.	-7%	-26*	-1%	6%
O=C(NCCc1ccccc1F)c1ccc2oc(-c3ccncc3)nc2c1	i	13%[87.6 µM]	5	-4%[87.6 µM]	.
O=C(c1ccc(N2CCCC(CO)C2)nc1)N1CCC(N2CCOCC2)CC1 (stereo unspecified)	i[11.5 µM]	7%	-35*	-1%	13%
C[S+](=O)([O-])N1CCC(C(=O)N2CCCC(c3nc4ccncc4[nH]3)C2)CC1 (stereo unspecified)	i	2%	11	-12%	.
O=C(Nc1cc2cc[nH]c2cn1)c1ccccc1	-2%	?	-28*	1.5µM*	?
CCOC(=O)c1cnc2cc(Cl)c(OC)cc2c1Nc1ccc(Br)cc1C	.	-1%	1	-13%	.
NC(=O)Cc1c[nH]c2ncc(-c3ccc(Oc4ccccc4)cc3)cc12	2%[88.5 µM]	-13%[87.6 µM]	-42*	-15%[87.6 µM]	?
Cc1ccc(NC(=O)c2cnn3c(C(F)F)cc(-c4ccccc4)nc23)c(C)c1	.	5%	-50*	0%	-19%
CCn1c2ccccc2c2cc(CN3CCN(Cc4ccccc4F)CC3)ccc21	.	12%	-26*	-11%	-1%
CCc1ccccc1NC(=O)Nc1cccc(-c2ccc(N3CCOCC3)nn2)c1	i	-3%	-26*	59%	-24%
